Inconclusive results are not listed. A number with no mark means an inactive call. Active and inactive are the calls of the source. Calls come from the whole dose curve; as a rule, active = well fitted cell-killing curve with a large enough effect; inconclusive = small, poorly fitted or top-dose-only effect, or effect the other way; inactive = no such curve, though single readings can be large or run the other way.
Assay: Quantitative High-Throughput drug screen in 47 multiple myeloma cell lines against the NCATS MIPE library collection: ARP1_JJKsccF8 cell viability assay (AID 1918928; note: nearly all actives have a fitted effect of over 40% in size)
Conditions: ARP1 myeloma cells viability, CellTiter-Glo ATP, 48 h; series mostly up to 45.8 µM; viability: at the top concentration
How it was run: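 ATP readout (CellTiter-Glo), 48 h drug incubation, 37 °C/5% CO2, 500 cells per well; normalisation to DMSO (100%) and media-only (0%) controls.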
Potency is the fitted concentration of half-maximal effect.

Structure (SMILES) | Potency | viability
NC1(C(=O)N[C@@H](CCO)c2ccc(Cl)cc2)CCN(c2ncnc3[nH]ccc23)CC1 | 2.09 µM (active) | 
CC(C)=CCCC(C)=CCCC(C)=CCCC(C)=CCCC(C)=CCCC(C)=CCCC(C)=CCCC(C)=CCCC(C)=CCO |  | 113%
CC(=O)OCC(=O)[C@@]12OC(C)(C)O[C@H]1C[C@H]1[C@@H]3C[C@H](F)C4=CC(=O)C=C[C@]4(C)[C@@]3(F)[C@@H](O)C[C@@]12C | 0.0264 µM (active) | 
CCCCCOC(=O)Nc1nc(=O)n([C@@H]2O[C@H](C)[C@@H](O)C2O)cc1F (some centres undefined) |  | 121%
CCOC(=O)[C@H](CCc1ccccc1)N[C@@H](C)C(=O)N1CCCC1C(=O)O (some centres undefined) |  | 109%
CCCCC(F)(F)[C@@]1(O)CC[C@H]2[C@H](CC(=O)[C@@H]2CCCCCCC(=O)O)O1 |  | 101%
CC1(C)CC(=O)c2c(C(F)(F)F)nn(-c3ccc(C(N)=O)c(NC4CCC(O)CC4)c3)c2C1 (centres undefined) | 0.132 µM (active) | 
CCN(CC)CCCCNc1nc2cc(Cl)c(Cl)cc2nc1-c1ccc(-c2cccs2)s1 | 7.43 µM (active) | 
COc1cc(CNC(=O)CCCCC=CC(C)C)ccc1O |  | 105%
O=S(=O)(O)c1ccc2cc(N=Nc3cc(S(=O)(=O)O)c4cccnc4c3O)ccc2c1 | 2.35 µM (active) | 
Cc1cn([C@@H]2C[C@@H](O)[C@H](CO)O2)c(=O)[nH]c1=O |  | 86.3%
Cc1cccc(-c2[nH]c(C(C)(C)C)nc2-c2ccc3c(c2)OCO3)n1 | 16.6 µM (active) | 
CCCCC[C@H](O)C=C[C@H]1[C@H](O)CC(=O)[C@H]1CCCCCCC(=O)O | 23.5 µM (active) | 
C[C@@H](O)[C@H]1C(=O)N2C(C(=O)OCOC(=O)C(C)(C)C)=C(SC3CN(C4=NCCS4)C3)[C@H](C)[C@H]12 |  | 98.5%
N#CC(c1ccnc(NCCc2cccnc2)n1)c1nc2ccccc2s1 (centres undefined) | 18.7 µM (active) | 
CC1(C)OC2CC3C4CC(F)C5=CC(=O)C=CC5(C)C4C(O)CC3(C)[C@]2(C(=O)CO)O1 (some centres undefined) | 0.0209 µM (active) | 
COC(=O)N1CCN(Cc2cccc(NC(=O)Nc3ccc(C)nc3)c2F)CC1 |  | 75.3%
CCN1C[C@H](C)n2c(c(O)c3c(=O)n(Cc4ccc(F)c(Cl)c4)nc(C(=O)NC)c32)C1=O |  | 117%
CNC(=O)c1cc(Oc2ccc(NC(=O)Nc3ccc(Cl)c(C(F)(F)F)c3)c(F)c2)ccn1 | 23.5 µM (active) | 
CC[C@H](C)C(=O)O[C@H]1C[C@H](O)C=C2C=C[C@H](C)[C@H](CC[C@@H](O)C[C@@H](O)CC(=O)O)[C@H]21 |  | 112%
CN1CC(=O)N2C(Cc3c([nH]c4ccccc34)[C@H]2c2ccc3c(c2)OCO3)C1=O (some centres undefined) |  | 104%
C[C@@]1(c2cc(-c3cncnc3)c(F)cc2F)CCSC(N)=N1 |  | 83.9%
COc1cc2ncn(-c3cc(OCc4ccccc4S(C)(=O)=O)c(C#N)s3)c2cc1OC |  | 104%

Assay: Quantitative High-Throughput drug screen in 47 multiple myeloma cell lines against the NCATS MIPE library collection: ARD_JJKsccE7 cell viability assay (AID 1918929)
Conditions: ARD myeloma cell line viability, CellTiter-Glo, 48 h; series mostly up to 45.8 µM; viability: at the top concentration
How it was run: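 Steps: seed 500 cells per well; pin-transfer MIPE 4.0 library; incubate 48 h at 37C, 5% CO2, humidified; add CellTiter-Glo, 5 min room temperature; read luminescence.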

Structure (SMILES) | Potency | viability
CCc1cccc(CC)c1NC(=O)N1Cc2[nH]nc(NC(=O)c3ccc(N4CCN(C)CC4)cc3)c2C1 | 1.18 µM (active) | 
NC1(C(=O)N[C@@H](CCO)c2ccc(Cl)cc2)CCN(c2ncnc3[nH]ccc23)CC1 | 0.0469 µM (active) | 
CC(C)=CCCC(C)=CCCC(C)=CCCC(C)=CCCC(C)=CCCC(C)=CCCC(C)=CCCC(C)=CCCC(C)=CCO |  | 126%
CC(=O)OCC(=O)[C@@]12OC(C)(C)O[C@H]1C[C@H]1[C@@H]3C[C@H](F)C4=CC(=O)C=C[C@]4(C)[C@@]3(F)[C@@H](O)C[C@@]12C | 0.0148 µM (active) | 
CCCCCOC(=O)Nc1nc(=O)n([C@@H]2O[C@H](C)[C@@H](O)C2O)cc1F (some centres undefined) |  | 104%
Nc1[nH]nc2nnc(-c3c(-c4ccccc4)nn4ccccc34)cc12 | 2.96 µM (active) | 
CCOC(=O)[C@H](CCc1ccccc1)N[C@@H](C)C(=O)N1CCCC1C(=O)O (some centres undefined) |  | 127%
CCCCC(F)(F)[C@@]1(O)CC[C@H]2[C@H](CC(=O)[C@@H]2CCCCCCC(=O)O)O1 |  | 157%
O=C(Nc1cccc(C(F)(F)F)c1)Nc1cc(S(=O)(=O)NC2CC2)ccc1-c1ccsc1 |  | 128%
CC1(C)CC(=O)c2c(C(F)(F)F)nn(-c3ccc(C(N)=O)c(NC4CCC(O)CC4)c3)c2C1 (centres undefined) |  | 88.8%
Cc1nc2c([nH]1)CCN(C(=O)c1ccc(NC(=O)c3ccccc3-c3ccccc3)cc1)c1ccccc1-2 |  | 92.9%
CCN(CC)CCCCNc1nc2cc(Cl)c(Cl)cc2nc1-c1ccc(-c2cccs2)s1 | 8.33 µM (active) | 
COc1cc(CNC(=O)CCCCC=CC(C)C)ccc1O |  | 104%
Cc1cn([C@@H]2C[C@@H](O)[C@H](CO)O2)c(=O)[nH]c1=O |  | 89.1%
Cc1cccc(-c2[nH]c(C(C)(C)C)nc2-c2ccc3c(c2)OCO3)n1 | 5.26 µM (active) | 
CCCCC[C@H](O)C=C[C@H]1[C@H](O)CC(=O)[C@H]1CCCCCCC(=O)O |  | 131%
C[C@@H](O)[C@H]1C(=O)N2C(C(=O)OCOC(=O)C(C)(C)C)=C(SC3CN(C4=NCCS4)C3)[C@H](C)[C@H]12 |  | 88.2%
N#CC(c1ccnc(NCCc2cccnc2)n1)c1nc2ccccc2s1 (centres undefined) | 6.62 µM (active) | 
CC1(C)OC2CC3C4CC(F)C5=CC(=O)C=CC5(C)C4C(O)CC3(C)[C@]2(C(=O)CO)O1 (some centres undefined) | 0.0187 µM (active) | 
COC(=O)N1CCN(Cc2cccc(NC(=O)Nc3ccc(C)nc3)c2F)CC1 |  | 115%
CCN1C[C@H](C)n2c(c(O)c3c(=O)n(Cc4ccc(F)c(Cl)c4)nc(C(=O)NC)c32)C1=O |  | 126%
CNC(=O)c1cc(Oc2ccc(NC(=O)Nc3ccc(Cl)c(C(F)(F)F)c3)c(F)c2)ccn1 | 5.26 µM (active) | 
CC[C@H](C)C(=O)O[C@H]1C[C@H](O)C=C2C=C[C@H](C)[C@H](CC[C@@H](O)C[C@@H](O)CC(=O)O)[C@H]21 |  | 125%
CN1CC(=O)N2C(Cc3c([nH]c4ccccc34)[C@H]2c2ccc3c(c2)OCO3)C1=O (some centres undefined) |  | 93.4%
C[C@@]1(c2cc(-c3cncnc3)c(F)cc2F)CCSC(N)=N1 | 0.059 µM (active) | 
COc1cc2ncn(-c3cc(OCc4ccccc4S(C)(=O)=O)c(C#N)s3)c2cc1OC |  | 116%

From PubChem BioAssay (NCATS)
